KCNQ2 block: blocks the rat KCNQ2 potassium channel | O88943 | CHO-K1 KCNQ2, FluxOR thallium flux, 20 min; active compounds read low | B-score at 10 µM | 1.1% of 310,000 active;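 active = fluorescence ratio B-score at most minus 3 library SDs, with starting brightness B-score within 2 library SDs, cut at about -5.5 in these data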
KCNQ2 enhance: KCNQ2 (rat) channel potentiation; O88943; CHO-K1 KCNQ2, FluxOR thallium flux fluorescence; active compounds read high; B-score at 10 µM; 0.54% of 310,000 active; AID 2239;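 active = fluorescence ratio B-score at least 3 SD of library B-scores, with initial fluorescence B-score within 3 of them, cut at about 5.3 in these data; same plate scores as AID 2156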;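 also: B-score of peak minus minimum over baseline fluorescence ratio after K+ and Tl+ stimulus; positive B-score means potentiation of KCNQ2 with more thallium influx and brighter signal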
Kir21 confirm: confirmation of mouse Kir2.1 potassium channel inhibitors. shares compounds with KCNQ2 enhance. Tl flux remaining, % of negative control (active compounds read low), % at 10 µM. 41% of 2,300 active. Kir2.1-expressing cells, FluxOR thallium flux fluorescence; active compounds read low. AID 2032;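 active = Primary-screen hit whose thallium flux fell at least 3 control SD below untreated wells in both duplicates, with normal baseline fluorescence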;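 also: 0% = blank wells without stimulus and 100% = stimulated no-compound controls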
HEK293 ctr: counter-screen for Kir2.1 inhibitors: effect in parental HEK293 cells. shares compounds with KCNQ2 enhance. 19% of 2,300 active. FluxOR thallium flux fluorescence; 0% = unstimulated blank wells. FluxOR signal as % of negative control (100 = no effect), % at 10 µM;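 active = dye signal at least 3 control SD above or below untreated wells in both duplicates, raw fluorescence within 3, either direction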;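 also: percent is based on the flux ratio of peak minus minimum fluorescence over baseline F0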
CHO-K1 ctr: counter-screen for KCNQ2 potentiators: effect in parental CHO-K1 cells | shares compounds with KCNQ2 enhance | AID 2282 | FluxOR thallium flux fluorescence; zero = vehicle mean+3SD, 100% = vehicle-minus-blank window | 43% of 1,200 active | activity increase over 3SD of controls, % at 10 µM;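 active = signal rise of at least 3 SD above the untreated control mean, in both duplicate wells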;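 also: counter screen of KCNQ2 potentiator hits so any rise reflects channel-independent effects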
KCNQ1 sel pot: tests whether KCNQ2 potentiators also act on human KCNQ1; shares compounds with KCNQ2 enhance; CHO KCNQ1 stable, FluxOR thallium flux fluorescence; beyond 3SD, as % of vehicle-control signal; activation over 3SD threshold, % at 10 µM; 28% of 1,200 active; AID 2283;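 active = fluorescence ratio rise of at least 3 SD of vehicle wells above their mean, in both replicate wells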;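 also: 0% = vehicle mean plus 3 SD and 100% = vehicle minus unstimulated blank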
KCNQ2 pot confirm: confirmation of rat KCNQ2 potassium channel potentiators; CHO-KCNQ2 cells, FluxOR thallium flux fluorescence; 68% of 1,200 active; AID 2287; shares compounds with KCNQ2 enhance; potentiation, less the hit threshold, % at 10 µM;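 active = fluorescence ratio rising 3 SD or more over the vehicle control mean in both replicates, plus primary screen hit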;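 also: peak minus minimum thallium fluorescence divided by baseline after K/Tl stimulus; 0% = vehicle mean plus 3 SD and 100% = vehicle minus unstimulated blank difference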
Kir2-1 sel: selectivity of KCNQ2 potentiators: effect on mouse Kir2.1; shares compounds with KCNQ2 enhance; HEK293 Kir2.1, FluxOR thallium flux fluorescence; activity over 3SD threshold, % at 10 µM; 2% of 1,200 active; AID 2345;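 active = fluorescence ratio rise of at least 3 SD above the vehicle-control mean, seen in both replicates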;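 also: 0% = vehicle mean plus 3 SD and 100% = vehicle minus no-stimulus blank window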
KCNQ2 W236L pot: KCNQ2 potentiators acting on retigabine-insensitive rat KCNQ2 W236L mutant | CHO KCNQ2-W236L, automated patch clamp current | AID 2558 | shares compounds with KCNQ2 enhance | 10% of 940 active | current increase over 3SD of negative controls (%), active compounds read high, % at 25 µM;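 active = current increase at least 3 SD of the untreated controls above them in both duplicate recordings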
Active calls of the source: *. Most compounds without a hit are left out; they make up all but 1.6% or so of the library.

For Cc1onc(-c2c(F)cccc2Cl)c1C(=O)N(C)C1CCCCC1 the results were KCNQ2 block inactive and KCNQ2 enhance 1.1.
Cn1c(CCNS(=O)(=O)c2ccccc2)nnc1SCc1cccnc1 was read as KCNQ2 block inactive.
Screening Cn1c(-c2ccc3c(c2)OCO3)cnc1NCc1ccccc1Cl returned KCNQ2 block inactive and KCNQ2 enhance 0.69.
Nc1nc2ccccc2n1CCOc1ccc(Cl)cc1 was read as KCNQ2 block inactive and KCNQ2 enhance 2.5.
O=C(CSc1n[nH]c(-c2ccco2)n1)Nc1ccccc1 was read as KCNQ2 block inactive and KCNQ2 enhance 1.3.
`CC(=O)Oc1c(-c2ccc(Br)o2)oc2ccccc2c1=O` gave KCNQ2 block inactive, KCNQ2 enhance 16*, Kir21 confirm inactive, HEK293 ctr 462%*, CHO-K1 ctr 114*, KCNQ1 sel pot -8, KCNQ2 pot confirm 62*, Kir2-1 sel -19 and KCNQ2 W236L pot inactive.
Screening CCCn1c(NCc2ccccn2)nc2ccccc21 returned KCNQ2 block inactive and KCNQ2 enhance 1.9.
Screening CCOC(=O)c1csc(N/N=C2\CCCc3ccccc32)n1 returned KCNQ2 block inactive, KCNQ2 enhance 5.5*, Kir21 confirm inactive, HEK293 ctr inactive, CHO-K1 ctr 22*, KCNQ1 sel pot -13, KCNQ2 pot confirm -10, Kir2-1 sel -43 and KCNQ2 W236L pot inactive.
CO/N=C(\Cn1ncc(N2CCCC2)c(Br)c1=O)c1ccc(Cl)cc1 was read as KCNQ2 block inactive.
O=C(COC(=O)c1ccccc1)Nc1cc(Cl)ccc1Oc1ccccc1 was read as KCNQ2 block inactive.
For O=C(NC(Cc1ccccc1)c1ccc2c(c1)OCCCO2)c1ccccc1F (stereo not drawn) the results were KCNQ2 block inactive.
`COC(=O)C(CC(=O)c1ccc(Br)cc1)n1nc(C)cc1C` (stereo not drawn) gave KCNQ2 block inactive and KCNQ2 enhance 0.49.
For CN1CCN(S(=O)(=O)c2cccc(C(=O)N(Cc3nnc(-c4ccccc4Cl)o3)C3CC3)c2)CC1 the results were KCNQ2 block inactive.
`CC(C)NC(=O)Nc1n[nH]c(Nc2ccc(Cl)cc2)n1` gave KCNQ2 block inactive, KCNQ2 enhance 5.6*, Kir21 confirm inactive, HEK293 ctr inactive, CHO-K1 ctr 9.6*, KCNQ1 sel pot -21, KCNQ2 pot confirm -4, Kir2-1 sel -27 and KCNQ2 W236L pot inactive.
Screening COCc1ccc(CN2CCc3c([nH]c4ccccc34)C2CC(C)C)o1 (stereo not drawn) returned KCNQ2 block inactive.
`CC(C)Oc1ccc(C(=O)Nc2nnc(C3=COCCO3)o2)cc1` gave KCNQ2 block inactive, KCNQ2 enhance 5.3*, Kir21 confirm inactive, HEK293 ctr inactive, CHO-K1 ctr 91*, KCNQ1 sel pot -7, KCNQ2 pot confirm -2, Kir2-1 sel -33 and KCNQ2 W236L pot inactive.
Screening O=C(c1ccc2c(=O)n3c(nc2c1)CCC3)N1CCN(S(=O)(=O)c2cccc(F)c2)CC1 returned KCNQ2 block inactive and KCNQ2 enhance 0.06.
O=C(NC(NC1CCS(=O)(=O)C1)C(=O)c1cccs1)c1ccccc1 (stereo not drawn) was read as KCNQ2 block inactive.

Screens as filed in PubChem BioAssay.
